# Results as given in the supplement of paper PMC11417369.
# In all, about 25,000 sequences were measured (“ln(normalized median fluorescence intensity)”: median about 9.7, highest 2% from about 11 on). The full list was thinned out, with the highest values kept by preference.
# System: PfAP2-HC AP2 domain (GST-tagged)
# Assay: gcPBM binding intensity (ln(normalized median fluorescence intensity)); higher = stronger DNA binding
# How it was run: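 Plasmodium falciparum DNA-binding domains carrying a GST tag were expressed in E. coli and applied for 1 h, at about 25 μg on average, to an Agilent 4 × 180k array. The array held primer-extended double-stranded 36-bp intergenic genomic probes together with negative controls, and binding took place in 1× PBS with 1% milk, 0.2 mg/ml BSA, 0.5% salmon testes DNA and 0.03% Triton X-100. An Alexa488 anti-GST antibody detected bound protein, and the array was scanned at 488 nm. Binding intensity is taken as the highest Masliner-normalised natural-log median intensity across replicate spots of either probe orientation.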
row,Sequence,gcPBM binding intensity (ln)
1,TAAAAGTTGAAGCACACACACAAAAGAAATACAATA [CACACA_site6649],11.3
2,ATAAGAAAAGGACACACACACAAAAAAAAAAAAAAA [CACACA_site7351],11.1
3,AAAACAAACAGACACACACACATATTTATATTTATA [CACACA_site7681],11
4,ACAAAAAAAATAAGCACACATATATATATATATATA [CACACA_site816],9.91
5,ATAATCCTTAAACACACACACACACTAATAAATAAA [CACACA_site8052],10.8
6,AATATATTTTAATACACACACACATATATATATATA [CACACA_site5969],10.4
7,TATTTATTTATTTATGCATGCATGAATAATTTTTAC [TGCATGCA_site31],9.62
8,AATATAAATTTATATTGTACATATTTTATTATATGT [XGTACX_site905],9.67
9,TATATATATTTATACACACACATATATTTATATATT [CACACA_site484],9.97
10,AATATATACACATGCGCACACACAAGTGGGAAATTT [CACACA_site8527],10.2
11,AACACATACAAACACACACACAAAAAAAAAAAAAAA [CACACA_site393],10.4
12,TGCATATACGCAAGCACACATATATATATATATATA [CACACA_site1069],9.6
13,AAAAAACTTCACATATGTACTTAAAAAAAATTAAAA [XGTACX_site2368],9.43
14,CGAAGGTTTGGCCATGCATGTTATAAGAATATATGT [TGCATGCA_site441],9.51
15,CATATACGCAAACACACACACATATATATATATATA [CACACA_site501],11.6
16,TATATGTTATATTTAACACACATATAAGGTACATAT [CACACA_site612],9.83
17,GATATGTTTTCCTAGGTTCATGATGATAGGTAGTTT [XGTACX_negctrl_site217],9.83
18,CATACATACATACATACACACATACATATGTATTTA [CACACA_site5384],9.99
19,AAAAATAATGCACATATATATAATATGTATATGTAT [CACACA_negctrl_site443],9.75
20,TCATTTTATTTTTTCACACACACATATATATATATA [CACACA_site3333],10.2
21,AAATAATATAAACATACACACACACCGATATATATA [CACACA_site8945],10.7

row,Sequence,gcPBM binding intensity (ln)
1,TGTTGTAACAAAAGTACACACACATTTCTATAAATT [CACACA_site8894],9.86
2,TATTTATACACGCACACACACTTATACATTTATATA [CACACA_site7543],10.8
3,AAAAAACATACATACACACACATAAATATATATATT [CACACA_site2699],10.4
4,TACACGCATGGACACACACACACACCCATATATATA [CACACA_site4522],11
5,AATTTAACCACTAAAAGTACACACATATATACATAT [XGTACX_site8352],10.1
6,GATAAATTAAGACACACACACATATATTTATTTATA [CACACA_site7789],11.2
7,AATAAAAAAAAAAAAAAAAAAAAAAAGACACTAAAA [CACACA_negctrl_site1075],9.53
8,AAAAAAAAAAAAGAAACACACACATATATATATATA [CACACA_site8525],10.7
9,TATTTATATAGACACACACACATATATTTATATTTT [CACACA_site7240],10.4
10,AATATTTATAAAGACACACAAACAAAAAGGATAAAA [CACACA_site2985],10.3
11,TGTATCCATATTTGTTCACACACACCCATATTTATA [CACACA_site9190],10.4
12,ATTAAATCCGCACGCACACACACATATTAATAAAAA [CACACA_site3992],11.1
13,ACCATATAAATAAACACACACACACCGATATATATA [CACACA_site5310],10.6
14,AAAAAAAAAAGAAACACACACATATAGATTTATAAC [CACACA_site6927],10.9
15,TATAAATATAAATACACACACACACGCCAAAGCGTA [CACACA_site6181],11
16,AAAAAAAAAAAACATACACACATACATACAGATATA [CACACA_site4681],10.1
17,ATACATATATATATATGTACACACATTAATAAAAAA [XGTACX_site6874],9.89
18,TAAATACAGAAACACACACACAAATATATACATACA [CACACA_site2880],10.5
19,AAAAAAAAAAAACACACACACACATACCCATACATA [CACACA_site5575],11.3
20,TTTAAATACAGACATACACACATACACCCACATATA [CACACA_site8078],10.2
21,GAAAAACAAATATATTAACACACAAACATATAAACA [CACACA_site9315],10.2

row,Sequence,gcPBM binding intensity (ln)
1,AAAAAAAATATAAGTGGTACTCACATAAAGACATAT [XGTACX_site3709],9.93
2,TTATCATTTTAATGGTGTACTCAATAAAAACTTTAA [XGTACX_site4595],9.13
3,CACACCCACCAACACACACACAAAAAAAAAAAGAAA [CACACA_site500],10.4
4,TTTTACCTAAATATCACACATATTTAAATATATATA [CACACA_site5597],9.57
5,CATTTTGTTTTAAAGTGTACATTATGTAATATAAAA [XGTACX_site647],9.33
6,ATTATAATATTGTTATGTACATAAAAATTATTGAAT [XGTACX_site4476],9.82
7,GGAAAAACCATTCGCACACACACATAATATATAATA [CACACA_site1424],10.2
8,AAAGGTGTATTTAATACACACGTGTCATTAAAATTG [CACACA_site4508],9.71
9,TACATAAATTAAAACACACACACACTAATAAAAAAA [CACACA_site8712],11.3
10,TATTTCGTAATTTAATAATATACAAGAAATATATAT [XGTACX_negctrl_site143],9.4
11,TTTCAATAATAAAAAACACACACAAAAAAAAATAAT [CACACA_site8905],11
12,ATAAATATATTTCACGCACACACACCCCAAATAAAT [CACACA_site9272],10.4
13,CAATCATGGTTTTACACACACATGCATGTGAAAATT [CACACA_site4870],9.8
14,ACAAAGTTTATAGAACGTACATACTTACACATATTT [XGTACX_site556],9.73
15,AAAATACACCAACACACACACATATATATATATATT [CACACA_site4149],10.3
16,TATAAACACCCATATAAACACACATACATACATACA [CACACA_site8791],10.2
17,AAAAAAAAAAAAAACACACACAACACCCATACCTTA [CACACA_site3621],11.2
18,CATACACCCAGACACACACACATATATATATATATA [CACACA_site634],10.4
19,CACACGCACGGACACACACACATATAAAATCTATAT [CACACA_site6428],11.1
